Bioassay records as filed in PubChem BioAssay.
This is one part of a sample in which hits are shown more often than they occur.
RORg inh: inhibitors of mouse ROR gamma transcriptional activity; Potency, µM (series often up to 53.6 µM), without a hit: at the highest dose activity change, negative = inhibition, usual class: inhibitors; Drosophila S2 Gal4-RORgamma UAS-luciferase reporter, 20 h; 310,000 compounds, 5.4% hits; P51450; further: potency means the concentration at half of the fitted maximal effect; on the % scale 0 is the no-effect control and ±100 the full control effect; nearly all actives have a fitted effect of over 60% in size
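Stably transfected Drosophila Schneider cells are the test system, with ROR gamma fused to Gal4 and luciferase under UAS control; luminescence is read after 20 hr of 700 uM copper sulfate induction at ambient temperature.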
Gal4-VP16 FLuc: Gal4-VP16 reporter inhibition counter-screen; 310,000 compounds, 3.5% hits; AID 2546; Potency, µM (series often up to 53.6 µM), inactives show at the highest dose activity, negative = inhibition, actives largely listed as inhibitors; Drosophila S2 Gal4-VP16 UAS-luciferase, luminescence, 20 h;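 further: Gal4-VP16 expression switched on by copper sulfate through the metallothionein promoter; potency means the concentration at half of the fitted maximal effect; on the % scale 0 is the no-effect control and ±100 the full control effect; nearly all actives have a fitted effect of over 50% in size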
ERG-DNA inh: ERG Ets/DNA interaction inhibition | Potency, µM (series often up to 76.9 µM), inactives show at the highest dose FP activity, negative = inhibition, actives largely listed as inhibitors | AID 624246 | fluorescence polarization, His-ERG Ets domain / labelled DNA | 370,000 compounds, 0.028% hits; active means well fitted inhibition curve with a large enough effect in the polarisation, with a control signal flat; inconclusive means small, poorly fitted or top-dose-only effect, or effect the other way, or a change in a side signal; inactive means no such curve, though single readings can be large or run the other way; the % refers to the polarisation;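 further: polarization taken with two DNA probes labelled with fluorescein and Texas red; potency means the concentration at half of the fitted maximal effect; % of control where 0% means no effect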
Target sequence (P11308 whole entry, looked up, the tested form may be a part): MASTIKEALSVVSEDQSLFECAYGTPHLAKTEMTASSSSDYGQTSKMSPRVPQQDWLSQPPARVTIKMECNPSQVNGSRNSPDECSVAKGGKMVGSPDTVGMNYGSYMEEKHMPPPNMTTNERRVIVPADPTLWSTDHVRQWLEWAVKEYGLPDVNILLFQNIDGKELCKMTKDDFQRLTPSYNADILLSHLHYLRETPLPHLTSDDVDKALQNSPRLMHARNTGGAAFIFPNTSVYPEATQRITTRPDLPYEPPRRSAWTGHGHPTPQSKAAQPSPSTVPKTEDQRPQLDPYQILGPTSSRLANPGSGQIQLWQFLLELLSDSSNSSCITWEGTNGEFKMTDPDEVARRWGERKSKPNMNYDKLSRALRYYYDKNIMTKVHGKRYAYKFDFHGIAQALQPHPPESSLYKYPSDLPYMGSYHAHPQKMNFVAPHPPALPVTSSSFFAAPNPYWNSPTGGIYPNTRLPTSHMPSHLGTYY
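His-tagged ERG Ets domain (1 uM in the protein solution; 300mM KCl, 50mM Tris-HCl, 1mM EDTA, 1mM DTT, pH 7.5) received compound, then a probe mix of 5 nM fluorescein-DNA and 100nM Texas-615-DNA. Fluorescence polarization was read for both dyes.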
Integrin act MD: activates integrin-mediated alleviation for muscular dystrophy | alpha7betagal myoblasts, beta-gal FDG fluorescence, 48 h | Potency, µM (top dose mostly 38.3 µM), without a hit: at the top dose activation, hits mostly activators | 350,000 compounds, 0.064% hits;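 further: potency means the concentration at half of the fitted maximal effect; 100% = response of the positive control SU9516; nearly all actives have a fitted effect of over 60% in size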
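Alpha7betagal+/- myoblasts (passage 13) were plated 16-24 hr, then exposed to compounds (1:260 dilution of DMSO stock) for 48 hours at 37C. After MPER lysis, β-galactosidase reporter activity was read as FDG fluorescence (ex 480/em 540) after 30 minutes.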
Giardia kill: kills Giardia lamblia; Giardia lamblia trophozoite viability; activity change, % at 7.66 µM, hits read low; 340,000 compounds, 0.15% hits; AID 540267; in the data active means activity change below about -80%; inconclusive means between about -30% and that limit;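 further: parasites exposed to compound for two days anaerobically before the ATP read; on the % scale 0 is the no-effect control and ±100 the full control effect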
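Trophozoites 100 cells/well + cpd; 48 hrs, 37 deg C, anaerobic. ATPLite 1-Step added, 15-30 min RT, luminescence read (ATP-based viability).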
The depositor's hits bear a star; [ ] = remark or other dose. Unless noted, the call rests on the fitted dose curve; in most records, active means well fitted curve in the direction sought with a large enough effect; inconclusive means small, poorly fitted or top-dose-only effect, or another doubt; inactive means no such curve, though single readings can be large; an effect the other way counts as inactive or inconclusive.

`C/C(CC(=O)Nc1ccc(N(C)C)cc1)=N\NC(=O)c1ccc(Cl)cc1Cl` gave RORg inh 11µM*, Gal4-VP16 FLuc -11%, ERG-DNA inh -6%, Integrin act MD -14% and Giardia kill -17.
`C/C(CC1CC(C)(C)OC1=O)=N\NC(N)=S` (stereo not drawn) gave RORg inh inconclusive, Gal4-VP16 FLuc inconclusive, ERG-DNA inh 7%, Integrin act MD 6% and Giardia kill -18.
Screening CCc1ccc(OCc2n[nH]c(=S)n2C(C)CCCC(C)C)cc1 (stereo not drawn) returned RORg inh 6.3µM*, Gal4-VP16 FLuc -22%, ERG-DNA inh -5%, Integrin act MD -68% and Giardia kill 3.
For CC(=O)n1cc(C(C[N+](=O)[O-])SCCN)c2ccccc21 (stereo not drawn) the results were RORg inh 13µM*, Gal4-VP16 FLuc inconclusive, ERG-DNA inh 0%, Integrin act MD -37% and Giardia kill -2.
For COC(=O)c1sccc1NC(=S)Nc1cc(C)cc(C)c1 the results were RORg inh 5µM*, Gal4-VP16 FLuc 4.5µM*, ERG-DNA inh 25%, Integrin act MD 13% and Giardia kill -15.
Screening C#CC(C)(C)NS(=O)(=O)c1cc(-c2nnc(Nc3ccc(C)cc3)c3ccccc23)ccc1C returned ERG-DNA inh -3%.
Screening COc1cnc(-c2ccccn2)nc1NC(C)C returned RORg inh inconclusive, Gal4-VP16 FLuc -10%, ERG-DNA inh 11%, Integrin act MD -42% and Giardia kill 8.
For CC(Cc1ccccc1)C(=O)NCC1CC1 (stereo not drawn) the results were RORg inh -24% and Gal4-VP16 FLuc -1%.
Screening C=CCOc1ccccc1C(=O)/C=C1/C(=O)Nc2ccccc21 returned RORg inh 5.6µM*, Gal4-VP16 FLuc 13µM*, ERG-DNA inh -7%, Integrin act MD -73% and Giardia kill -27.
`COc1cnc(-c2ccccc2)nc1Oc1ccccc1C` gave RORg inh 29%, Gal4-VP16 FLuc -16%, ERG-DNA inh -7%, Integrin act MD 0% and Giardia kill -18.
For COc1ccc(NC(=O)NCCC2=CCCCC2)cc1 the results were RORg inh -1%, Gal4-VP16 FLuc -5%, ERG-DNA inh 11%, Integrin act MD -19% and Giardia kill 1.
For CC(C)N(C(=S)NC1CCCCC1)c1ccccc1 the results were RORg inh 11µM* and Gal4-VP16 FLuc inconclusive.
Cc1ccc(/C=N/n2c(-c3ccco3)n[nH]c2=S)s1 was read as RORg inh 8.9µM*, Gal4-VP16 FLuc inconclusive, ERG-DNA inh -15%, Integrin act MD -7% and Giardia kill -7.
COc1ccc(OC)c(/C=N/NC(=O)c2[nH]ncc2Br)c1 was read as RORg inh 2%, Gal4-VP16 FLuc -2%, ERG-DNA inh -2%, Integrin act MD 18% and Giardia kill 8.
For O=C(COc1ccc(Br)cc1)NNC(=S)NC(=O)c1ccccc1[N+](=O)[O-] the results were RORg inh inconclusive, Gal4-VP16 FLuc inconclusive, ERG-DNA inh -10%, Integrin act MD 8% and Giardia kill -2.
`O=C(N/N=C1\CC(c2ccccc2)Oc2ccccc21)c1cccnc1` (stereo not drawn) gave RORg inh 5.6µM*, Gal4-VP16 FLuc 4µM*, ERG-DNA inh -7%, Integrin act MD -26% and Giardia kill -5.
Screening O=C(CCC(=O)Nc1ccc(F)cc1)N/N=C/c1ccccc1O returned RORg inh 14µM*, Gal4-VP16 FLuc -24%, ERG-DNA inh -2%, Integrin act MD -24% and Giardia kill -13.
CC(=O)OC1=CN(Cc2ccccc2)S(=O)(=O)c2ccccc21 was read as ERG-DNA inh 4%.
For CCCCN(CC)Cc1ccc(CNS(=O)(=O)c2cc3c(cc2Cl)NC(=O)CO3)o1 the results were ERG-DNA inh 5%.
`COc1ccc(CN(Cc2ccccc2)C(=O)Nc2ccccc2)cc1COc1ccc(NC(C)=O)cc1` gave Giardia kill -9.
For Oc1c(C(Nc2cccc(C(F)(F)F)c2)c2cccnc2)ccc2cccnc12 (stereo not drawn) the results were RORg inh 2.5µM*, Gal4-VP16 FLuc 2.8µM*, ERG-DNA inh 6%, Integrin act MD -28% and Giardia kill -5.
Screening Cc1cccc(NC(=S)NCc2ccc3c(c2)cc(C)n3C)c1C returned RORg inh 2%, Gal4-VP16 FLuc -17%, ERG-DNA inh 28µM*, Integrin act MD -6% and Giardia kill -13.
CCc1nnc(NC(=O)c2cc(-c3ccncc3)nc3ccccc23)s1 was read as RORg inh -4%, Gal4-VP16 FLuc -1%, ERG-DNA inh -1%, Integrin act MD 26% and Giardia kill 19.
CCCN(CCC)CC(O)Cn1cc(/C=C/C(=O)c2ccc(OCC)cc2)c2ccccc21 (stereo not drawn) was read as ERG-DNA inh -1%.
Screening CC(=O)c1cccc(NC(=S)NC2CCCCC2)c1 returned RORg inh 10µM*, Gal4-VP16 FLuc inconclusive, ERG-DNA inh -2%, Integrin act MD -18% and Giardia kill -21.
Screening CNc1cc2c(Nc3cccc(Br)c3)ncnc2cn1 returned RORg inh 13µM* and Gal4-VP16 FLuc 13µM*.
For CCc1ccc(/C=C2/SC(=S)N(CCC(=O)Nc3cccc(C(=O)O)c3)C2=O)cc1 the results were RORg inh inconclusive, Gal4-VP16 FLuc -17%, ERG-DNA inh 6%, Integrin act MD 16% and Giardia kill 8.
Screening Cc1ccc(NC(=S)c2ccncc2)c(C)c1 returned RORg inh inconclusive, Gal4-VP16 FLuc -7%, ERG-DNA inh -6%, Integrin act MD -5% and Giardia kill 23.
Screening CCc1ccccc1N(C(=O)c1snc(C(N)=O)c1N)C(C(=O)NCC1CCCO1)c1ccc(C)o1 (stereo not drawn) returned RORg inh 13%, Gal4-VP16 FLuc 10%, ERG-DNA inh 7%, Integrin act MD inconclusive and Giardia kill -4.
Screening O=[N+]([O-])c1ccc(/C=N/Nc2nc(N3CCCCC3)nc(N3CCCCC3)n2)o1 returned RORg inh -28%, Gal4-VP16 FLuc 1%, ERG-DNA inh 7%, Integrin act MD -22% and Giardia kill -84*.
